Consider 19 compounds from ChEMBL document CHEMBL1961873, “Compounds: GSK PKIS; Assays: Nanosyn kinase panel” (2012).

SMILES strings stand for the structures.

Experiment [1] has as its target Serine/threonine-protein kinase PAK 6 (Homo sapiens) (UniProt Q9NQU5). The following applies: at 1 µM.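 Note: values are mean percent inhibition of PAK6 kinase.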
The subject of experiment [2] is Tyrosine-protein kinase ABL1 (Homo sapiens), P00519 [E255K]. As to conditions: at 0.1 µM.
For experiment [3] the test system is unchanged. As to conditions: at 1 µM.
The test system of experiment [4] is Tyrosine-protein kinase ABL1 (Homo sapiens), P00519 [H396P]. As to conditions: at 0.1 µM.
For experiment [5] the test system is unchanged. As to conditions: at 1 µM.
Experiment [6] deals with Tyrosine-protein kinase ABL1 (Homo sapiens), P00519 [M351T]. The following applies: at 0.1 µM.
Experiment [7] shares this test system. As to conditions: at 1 µM.
Experiment [8] concerns Tyrosine-protein kinase ABL1 (Homo sapiens), P00519 [Q252H]. As to conditions: at 0.1 µM.
For experiment [9] the test system is unchanged. As to conditions: at 1 µM.
Experiment [10] relates to Tyrosine-protein kinase ABL1 (Homo sapiens), P00519 [T315I]. As to conditions: at 0.1 µM.

Sequence of Serine/threonine-protein kinase PAK 6 (Homo sapiens) (Q9NQU5 whole entry, looked up): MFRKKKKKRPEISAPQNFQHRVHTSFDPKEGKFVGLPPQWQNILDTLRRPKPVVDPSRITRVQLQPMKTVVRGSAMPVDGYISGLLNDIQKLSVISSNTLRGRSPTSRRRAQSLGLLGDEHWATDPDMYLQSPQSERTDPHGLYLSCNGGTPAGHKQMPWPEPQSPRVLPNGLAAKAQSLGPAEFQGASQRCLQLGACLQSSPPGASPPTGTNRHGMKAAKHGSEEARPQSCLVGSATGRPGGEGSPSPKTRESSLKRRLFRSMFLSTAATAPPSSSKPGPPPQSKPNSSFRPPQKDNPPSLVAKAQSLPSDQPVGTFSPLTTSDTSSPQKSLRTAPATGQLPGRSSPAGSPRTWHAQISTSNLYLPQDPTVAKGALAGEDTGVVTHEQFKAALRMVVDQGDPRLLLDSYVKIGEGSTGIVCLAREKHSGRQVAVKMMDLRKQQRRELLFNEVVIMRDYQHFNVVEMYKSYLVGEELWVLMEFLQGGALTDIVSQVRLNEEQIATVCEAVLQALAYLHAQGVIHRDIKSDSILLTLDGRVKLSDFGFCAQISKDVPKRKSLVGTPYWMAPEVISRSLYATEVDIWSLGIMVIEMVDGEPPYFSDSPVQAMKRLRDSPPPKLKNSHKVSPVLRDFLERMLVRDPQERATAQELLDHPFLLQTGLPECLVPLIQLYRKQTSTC

For `CS(=O)(=O)CCNCc1ccc(-c2ccc3ncnc(Nc4ccc(OCc5ccccc5)c(C(F)(F)F)c4)c3c2)o1`, the inhibition is -6.97% in experiment [1]; 3.5% in experiment [2]; 2.71% in experiment [3]; 4.04% in [4]; 4.48% in experiment [5]; 0.91% in experiment [6]. Also, the inhibition is 0.91% in [7], 2.84% in [8], 2.08% in [9] and 2.59% in experiment [10].

Take `CCn1c(-c2nonc2N)nc2c(C#CC(C)(C)O)nc(OC[C@H](N)c3ccccc3)cc21`: the inhibition was 77.3% in experiment [1]; -1.28% in experiment [2]; -0.66% in [3]; 1.67% in experiment [4]; 2.25% in experiment [5]; 0.72% in experiment [6]. Also, the inhibition came to 1.98% in [7], 1.23% in experiment [8], 1.98% in experiment [9] and 0.64% in experiment [10].

`COc1ccc2c(-c3ccnc(Nc4cccc(OC(F)(F)F)c4)n3)cnn2n1`: the inhibition in [1] turned out to be 6.82%; in experiment [2] it was 3.39%; in [3] it was 4.4%; in experiment [4] it was 3.04%; in experiment [5], 15.7%; in experiment [6], 1.37%. Besides, the inhibition in [7] was found to be 11.9%; in experiment [8] it was 4.44%; in experiment [9], 9.67%; in [10], 0.99%.

Regarding `COC(=O)Nc1nc2ccc(Oc3ccc(NC(=O)Nc4cccc(Cl)c4)cc3)cc2[nH]1`, the inhibition in experiment [1] was -1.03%; in experiment [2], 3.36%; in experiment [3], 8.54%; in [4], 15.3%; in experiment [5] it was 40.9%; in experiment [6], 37.5%. Also, the inhibition in experiment [7] is 56.3%; in [8], 35.7%; in experiment [9] it was 59.7%; in experiment [10], 23.3%.

For `O=S(=O)(CCNCc1ccc(-c2ccc3ncnc(Nc4ccc(OCc5cccc(F)c5)c(Cl)c4)c3c2)o1)c1ccccc1`, the inhibition turned out to be 0.68% in experiment [1]; 3.29% in [2]; 4.49% in experiment [3]; 5.17% in experiment [4]; 6.8% in experiment [5]; 1.27% in experiment [6]. Also, the inhibition in [7] was found to be 2.88%; in [8], 5.71%; in experiment [9] it was 6.36%; in [10], 2.35%.

Turning to `c1ccc(-c2nc3n(c2-c2ccc4c(c2)OCO4)CCC3)nc1`, the inhibition in experiment [1] was -6.18%; in experiment [2], 1.4%; in experiment [3], 3.7%; in experiment [4], 0.35%; in experiment [5], 2.48%; in [6] it was 1.01%. For the same compound, the inhibition came out at 3.51% in experiment [7], 0.69% in experiment [8], 3.62% in experiment [9] and 0.65% in [10].

As for `CN1CCC(n2cnc(-c3ccc(F)cc3)c2-c2ccnc(Nc3ccccc3)n2)CC1`, the inhibition in experiment [1] was -6.61%; in experiment [2], 2.58%; in [3], 4.56%; in [4], 4.83%; in experiment [5], 13.6%; in [6], 0.84%. Besides, the inhibition came to 10.2% in experiment [7], 3.66% in [8], 9.15% in experiment [9] and 1.45% in experiment [10].

`NC(=O)c1sc(-n2cnc3ccc(C(F)(F)F)cc32)cc1OCc1ccccc1Br`: the inhibition in [1] was -7.15%; in experiment [2], 3.08%; in [3] it was 2.1%; in experiment [4] it was 3.37%; in experiment [5], 3.08%; in [6] it was 1.6%. The inhibition in [7] stood at 3.37%; in experiment [8] it was 3.06%; in experiment [9], 3.55%; in [10], 1.98%.

In the case of `CCn1c(-c2nonc2N)nc2c(C#CC(C)(C)O)ncc(OC3CCNCC3)c21`, the inhibition in [1] was 76%; in experiment [2], -0.7%; in [3], -0.01%; in experiment [4], 2.05%; in experiment [5] it was 2.1%; in [6] it was -0.57%. Also, the inhibition in [7] worked out at 0.51%; in experiment [8], 0.98%; in experiment [9] it was 0.41%; in [10] it was 2.72%.

On to `Fc1cccc(COc2ccc(Nc3ncnc4sc(-c5ccco5)cc34)cc2Cl)c1`, for which the inhibition in [1] is -3.19%; in experiment [2] it was 3.34%; in [3], 3.39%; in experiment [4] it was 3.3%; in [5] it was 5.3%; in [6], 0.31%. The inhibition in experiment [7] was 1.04%; in [8], 3.83%; in experiment [9] it was 2.01%; in [10], 1.83%.

Turning to `CCN(CC)S(=O)(=O)c1ccc(OC)c(Nc2ncc(-c3ccccc3)o2)c1`, the inhibition was found to be 4.66% in experiment [1]; 1.69% in experiment [2]; 28.2% in experiment [3]; 4.61% in experiment [4]; 32.8% in experiment [5]; 6.41% in [6]. In addition, the inhibition came to 38.4% in [7], 5.31% in experiment [8], 38.5% in experiment [9] and 1.63% in experiment [10].

Consider `Fc1ccc(-c2cc(-c3c[nH]nc3-c3ccccn3)ccn2)cc1`, for which the inhibition in [1] was -4.06%; in experiment [2] it was 3.42%; in experiment [3], 14.4%; in experiment [4] it was 7.22%; in [5] it was 29.8%; in experiment [6], 4.15%. Besides, the inhibition in [7] is 28.3%; in experiment [8], 5.44%; in experiment [9], 16%; in [10], 3.13%.

On to `CNC(=O)c1cncc(/C=C/c2ccccc2Cl)c1`, for which the inhibition in experiment [1] was 3.32%; in experiment [2] it was -0.16%; in experiment [3] it was 14.2%; in experiment [4], 2.14%; in experiment [5], 24.1%; in experiment [6], 3.34%. Moreover, the inhibition in experiment [7] came out at 20%; in [8] it was 1.38%; in [9], 17.3%; in experiment [10] it was 0.79%.

As for `COc1ccc2[nH]c3c4[nH]c5ccc(OC)cc5c4c4c(c3c2c1)C(=O)NC4=O`, the inhibition in experiment [1] was -0.34%; in [2] it was 7.87%; in experiment [3], 36.1%; in [4], 10.7%; in experiment [5], 45.3%; in experiment [6], 10.1%. The inhibition is 47.7% in [7], 29.6% in [8], 72.5% in [9] and 9.34% in experiment [10].

Regarding `CC1=C(C(=O)Nc2cc(Cl)c3[nH]ncc3c2)C(c2ccc(C(F)(F)F)cc2)CC(=O)N1` (stereo not given), the inhibition in experiment [1] is -3.39%; in experiment [2], 3.18%; in [3], 3.01%; in [4], 4.1%; in experiment [5], 2.88%; in [6] it was 1.43%. In addition, the inhibition in experiment [7] is 4.53%; in [8] it was 4.06%; in experiment [9] it was 4.83%; in experiment [10], 2.02%.

Turning to `Fc1ccc(-c2nn3ncccc3c2-c2ccnc(Nc3ccc4c(c3)OCCO4)n2)cc1`, the inhibition is -1.03% in experiment [1]; 10.2% in experiment [2]; 40.9% in [3]; 25.5% in [4]; 69.9% in experiment [5]; 38.6% in experiment [6]. The inhibition is 81% in [7], 31% in [8], 75.2% in [9] and 14.1% in experiment [10].

With `CN1CCC(n2cnc(-c3ccc(F)cc3)c2-c2ccnc(N)n2)CC1`, the inhibition is -6% in [1]; 3.04% in experiment [2]; 7% in experiment [3]; 2.82% in [4]; 11.9% in experiment [5]; -0.15% in experiment [6]. Further, the inhibition amounted to 7.75% in experiment [7], 2.65% in [8], 6.83% in [9] and 1.94% in experiment [10].

For the compound `O=C(Nc1n[nH]c2cc(-c3ccc(F)cc3)ccc12)C1CC1`, the inhibition was -5.36% in experiment [1]; 9.03% in experiment [2]; 23.3% in [3]; 11.3% in experiment [4]; 46.6% in experiment [5]; 11.5% in experiment [6]. In addition, the inhibition was determined as 55.2% in [7], 7.91% in experiment [8], 33.9% in experiment [9] and 19.5% in [10].

With `COC(=O)c1sc(-n2cnc3cc(OC)c(OC)cc32)cc1OCc1ccccc1C(F)(F)F`, the inhibition in [1] came to 0.71%; in experiment [2] it was 6.91%; in experiment [3] it was 22.7%; in experiment [4], 5.82%; in [5] it was 18.2%; in experiment [6] it was 4.03%. The inhibition in experiment [7] came to 16.2%; in experiment [8] it was 6.05%; in experiment [9], 18.9%; in experiment [10], 2.67%.
